Test [1] can be described thus: binders of probe aFSTL3 on microarray, primary screen, stem cell growth factor project, biochemical, small-molecule microarray, fluorescence 635/667 (AID 1064).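 Note: measures binding of the biotinylated anti-FSTL3 antibody to printed compounds.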 Particulars: higher = more signal.
The nature of test [2]: binders from COS7 lysate, DM2A8 probe, primary screen, torsin A project, cell lysate, small-molecule microarray, fluorescence 635/667 (AID 1065). The settings on record: higher = more signal, COS7 lysate expressing mutant human TOR1A.
Test [3] can be described thus: binders of probe aFGF2 on microarray, primary screen, stem cell growth factor project, biochemical, small-molecule microarray, fluorescence 635/667 (AID 1067).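 Note: measures binding of biotinylated aFGF2 protein to printed compounds on slides; z-score merges feature fluorescence and signal-to-noise across triplicate slides.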 The settings on record: higher = more signal.
Test [4] in a line: binders of probe aFGF10 on microarray, primary screen, stem cell growth factor project, biochemical, small-molecule microarray, fluorescence 635/667 (AID 1071).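 Note: score merges 667 nm spot intensity and signal to noise from triplicate slides.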 The settings on record: higher = more signal.
In test [5] the target is Neurogenic locus notch homolog protein 2 (Homo sapiens) (UniProt Q04721). The experiment in a line: Notch2 binders on small-molecule microarrays, primary screen, biochemical, small-molecule microarray, 635 nm fluorescence, stem cell growth factors (AID 1073). Particulars: Notch2 binding, higher = more signal.
Chain of Neurogenic locus notch homolog protein 2 (Homo sapiens) (Q04721 whole entry, looked up, canonical isoform): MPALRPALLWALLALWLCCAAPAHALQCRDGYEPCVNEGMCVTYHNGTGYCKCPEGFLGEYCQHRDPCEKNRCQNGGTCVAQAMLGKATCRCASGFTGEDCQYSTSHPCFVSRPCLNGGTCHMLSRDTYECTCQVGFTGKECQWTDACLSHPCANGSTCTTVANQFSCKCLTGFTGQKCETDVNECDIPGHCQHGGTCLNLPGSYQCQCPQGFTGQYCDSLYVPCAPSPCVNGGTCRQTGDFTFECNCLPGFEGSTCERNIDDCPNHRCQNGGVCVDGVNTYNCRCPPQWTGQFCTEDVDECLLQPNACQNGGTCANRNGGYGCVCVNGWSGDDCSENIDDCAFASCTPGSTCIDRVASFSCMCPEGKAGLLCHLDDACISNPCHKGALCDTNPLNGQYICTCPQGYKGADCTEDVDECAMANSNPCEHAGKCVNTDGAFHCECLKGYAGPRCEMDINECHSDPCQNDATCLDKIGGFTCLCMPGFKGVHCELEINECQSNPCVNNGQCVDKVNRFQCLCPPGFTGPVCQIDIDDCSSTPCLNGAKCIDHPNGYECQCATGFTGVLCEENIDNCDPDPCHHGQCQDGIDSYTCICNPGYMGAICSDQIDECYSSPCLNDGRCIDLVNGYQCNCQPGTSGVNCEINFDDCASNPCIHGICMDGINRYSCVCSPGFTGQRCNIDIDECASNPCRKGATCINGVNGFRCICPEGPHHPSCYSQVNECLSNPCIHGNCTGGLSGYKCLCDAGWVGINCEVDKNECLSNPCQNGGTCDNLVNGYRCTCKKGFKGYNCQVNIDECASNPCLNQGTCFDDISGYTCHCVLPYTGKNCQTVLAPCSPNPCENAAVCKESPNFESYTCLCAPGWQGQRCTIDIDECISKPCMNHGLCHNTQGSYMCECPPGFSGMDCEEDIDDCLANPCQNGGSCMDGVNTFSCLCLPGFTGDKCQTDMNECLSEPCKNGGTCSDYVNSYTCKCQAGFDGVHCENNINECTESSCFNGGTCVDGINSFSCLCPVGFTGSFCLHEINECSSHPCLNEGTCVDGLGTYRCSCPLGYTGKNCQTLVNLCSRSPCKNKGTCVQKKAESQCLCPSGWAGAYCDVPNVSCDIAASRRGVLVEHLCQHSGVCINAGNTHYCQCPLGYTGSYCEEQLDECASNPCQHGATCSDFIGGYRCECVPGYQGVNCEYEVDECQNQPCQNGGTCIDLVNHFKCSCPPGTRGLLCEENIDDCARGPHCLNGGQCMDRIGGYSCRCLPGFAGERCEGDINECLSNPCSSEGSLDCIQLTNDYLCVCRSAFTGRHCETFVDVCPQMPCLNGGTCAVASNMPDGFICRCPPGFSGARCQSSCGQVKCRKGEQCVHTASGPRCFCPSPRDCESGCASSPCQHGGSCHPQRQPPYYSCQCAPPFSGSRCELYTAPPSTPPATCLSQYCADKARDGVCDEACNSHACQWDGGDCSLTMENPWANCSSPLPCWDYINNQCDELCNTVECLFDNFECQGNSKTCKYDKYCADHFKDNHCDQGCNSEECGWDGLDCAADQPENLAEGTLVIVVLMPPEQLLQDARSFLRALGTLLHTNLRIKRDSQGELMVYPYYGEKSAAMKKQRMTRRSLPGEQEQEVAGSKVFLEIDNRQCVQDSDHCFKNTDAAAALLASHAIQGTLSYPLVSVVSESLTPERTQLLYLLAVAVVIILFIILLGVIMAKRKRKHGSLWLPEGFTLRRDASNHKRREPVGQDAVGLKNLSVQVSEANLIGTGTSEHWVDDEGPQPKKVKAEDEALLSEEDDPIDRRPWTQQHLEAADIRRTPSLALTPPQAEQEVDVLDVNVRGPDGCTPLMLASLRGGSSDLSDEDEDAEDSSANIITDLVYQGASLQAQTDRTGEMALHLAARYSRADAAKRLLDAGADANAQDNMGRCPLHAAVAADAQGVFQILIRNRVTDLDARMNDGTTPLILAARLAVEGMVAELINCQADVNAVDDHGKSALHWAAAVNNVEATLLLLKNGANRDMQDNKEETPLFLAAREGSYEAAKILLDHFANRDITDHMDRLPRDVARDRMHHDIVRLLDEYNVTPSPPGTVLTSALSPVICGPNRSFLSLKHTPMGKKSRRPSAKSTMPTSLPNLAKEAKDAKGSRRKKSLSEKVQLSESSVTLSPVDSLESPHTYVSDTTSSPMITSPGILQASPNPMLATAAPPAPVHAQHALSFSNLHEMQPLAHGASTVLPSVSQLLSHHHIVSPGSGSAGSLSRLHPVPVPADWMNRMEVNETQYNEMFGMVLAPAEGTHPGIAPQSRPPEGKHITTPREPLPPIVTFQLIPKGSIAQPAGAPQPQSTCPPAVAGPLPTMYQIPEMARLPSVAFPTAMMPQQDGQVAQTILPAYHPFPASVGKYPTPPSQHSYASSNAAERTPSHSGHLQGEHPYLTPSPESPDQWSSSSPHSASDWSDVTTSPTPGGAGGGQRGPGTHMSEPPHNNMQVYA
For test [6], the target named is Pro-neuregulin-1, membrane-bound isoform (Homo sapiens) (UniProt Q02297). In words: NRG1 binders on small-molecule microarrays, primary screen, psychiatric disease protein project, biochemical, small-molecule microarray, fluorescence 635/667 (AID 1075).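 Note: score combines 667 nm spot fluorescence with signal to noise.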 Particulars: NRG1 binding, 635 nm fluorescence, higher = more signal.
Chain of Pro-neuregulin-1, membrane-bound isoform (Homo sapiens) (Q02297 whole entry, looked up, the tested form may be a part, canonical isoform): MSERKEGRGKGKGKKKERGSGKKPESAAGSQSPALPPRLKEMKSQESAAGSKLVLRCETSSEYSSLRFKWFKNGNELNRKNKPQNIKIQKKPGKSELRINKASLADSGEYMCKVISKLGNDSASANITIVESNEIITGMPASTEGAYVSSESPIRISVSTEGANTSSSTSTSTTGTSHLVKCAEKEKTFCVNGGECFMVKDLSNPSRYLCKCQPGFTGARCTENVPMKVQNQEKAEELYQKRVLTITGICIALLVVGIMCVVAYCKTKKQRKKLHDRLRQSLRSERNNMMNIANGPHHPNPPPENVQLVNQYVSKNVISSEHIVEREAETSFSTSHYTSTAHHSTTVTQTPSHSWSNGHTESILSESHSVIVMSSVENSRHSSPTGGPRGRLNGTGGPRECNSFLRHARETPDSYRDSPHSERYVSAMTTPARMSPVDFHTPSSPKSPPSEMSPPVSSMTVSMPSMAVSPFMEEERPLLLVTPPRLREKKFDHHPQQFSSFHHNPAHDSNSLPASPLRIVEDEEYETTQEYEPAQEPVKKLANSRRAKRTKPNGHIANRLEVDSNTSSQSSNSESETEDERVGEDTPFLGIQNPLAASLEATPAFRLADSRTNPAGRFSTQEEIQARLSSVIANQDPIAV
Test [7] deals with Neuregulin-1 EGF-like domain. In words: binders of neuregulin-1 EGF-like domain, primary screen, biochemical, small-molecule microarray, 635 nm fluorescence (AID 1081).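 Note: binding of the protein to compounds printed on small-molecule microarray slides.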 The settings on record: small-molecule microarray binding, higher = more signal.
The nature of test [8]: FRG1 promoter luciferase signal modulators, primary screen, FRG1 inhibition for FSHD, cell-based, C2C12 myotubes, firefly/Renilla luciferase, luminescence (AID 1084). The settings on record: higher = more signal, called active from +8 up or from −8 down.
Test [9] is described as follows: binders of probe aFST on microarray, primary screen, stem cell growth factor project, biochemical, small-molecule microarray, fluorescence 635/667 (AID 1086).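 Note: score merges 667 nm fluorescence with signal-to-noise of each printed compound spot.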 Particulars: higher = more signal.
A short description of test [10]: binders of probe aHhip on microarray, primary screen, stem cell growth factor project, biochemical, small-molecule microarray, fluorescence 635/667 (AID 1087).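 Note: score merges spot fluorescence at 667nm with spot signal to noise ratio.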 Particulars: higher = more signal.
In test [11] the test system is PRMT1 (protein arginine N-methyltransferase 1). The experiment in a line: PRMT1 binders on small-molecule microarrays, primary screen, biochemical, small-molecule microarray, 635 nm fluorescence (AID 1088).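 Note: binding of Prmt1 protein to compounds spotted on small-molecule microarray slides.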 The settings on record: small-molecule microarray binding, higher = more signal.
The nature of test [12]: yeast growth modulation, basal conditions, primary screen, YJM789 clinical isolate, OD600, 24 h (AID 1089).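 Note: growth of clinical yeast isolate S. cerevisiae YJM 789 seeded 1000 cells per well; test concentration not given here.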 Particulars: S. cerevisiae YJM789 growth, higher = more signal, called active from +8 up or from −8 down.
Test [13] is described as follows: fission yeast growth modulation, primary screen, strain 972, OD600, 24 h, no modulator (AID 1090).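 Note: basal condition with compound alone and no growth modifier present; test concentration not given here.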 Particulars: S. pombe 972 growth, higher = more signal, called active from +8 up or from −8 down.
Test [14] can be described thus: S. cerevisiae growth modulation with rapamycin, primary screen, strain BY4716, OD600, 96 h (AID 1091). Note: test concentration not given here. Particulars: higher = more signal, called active from +8 up or from −8 down.
In test [15] the target is Torsin-1A-interacting protein 2 (Homo sapiens) (UniProt Q8NFQ8). In words: LULL1 binders on small-molecule microarray, primary screen, cell lysate, human LULL1 lysate, 635/667 nm fluorescence (AID 1092).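 Note: probe is lysate of COS7 cells overexpressing human LULL1; score merges per-feature 667 nm fluorescence with signal-to-noise.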 The settings on record: hLULL1 lysate binding, 635 nm fluorescence, higher = more signal.
Chain of Torsin-1A-interacting protein 2 (Homo sapiens) (Q8NFQ8 whole entry, looked up): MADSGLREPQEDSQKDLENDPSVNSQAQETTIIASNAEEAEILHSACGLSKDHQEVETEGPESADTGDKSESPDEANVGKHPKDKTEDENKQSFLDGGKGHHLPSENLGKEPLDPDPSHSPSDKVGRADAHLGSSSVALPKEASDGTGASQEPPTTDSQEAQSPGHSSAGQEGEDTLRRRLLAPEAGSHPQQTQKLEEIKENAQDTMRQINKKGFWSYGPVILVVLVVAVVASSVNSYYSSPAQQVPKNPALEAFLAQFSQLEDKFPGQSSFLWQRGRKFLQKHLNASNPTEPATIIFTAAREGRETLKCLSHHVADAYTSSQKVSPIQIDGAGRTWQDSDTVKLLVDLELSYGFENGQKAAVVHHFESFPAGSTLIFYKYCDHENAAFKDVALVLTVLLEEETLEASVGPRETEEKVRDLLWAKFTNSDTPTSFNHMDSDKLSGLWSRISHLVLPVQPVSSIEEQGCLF
A short description of test [16]: E. coli growth modulation, two-sided OD650, primary screen, E. coli filamentation project, strain DRC41, 24 h (AID 1093).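 Note: MC1000 strain lacking acrAB efflux and sulA so SOS filamentation is blocked; test concentration not given here.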 The settings on record: OD650, 24 h, higher = more signal, called active from +8 up or from −8 down.
The nature of test [17]: small-molecule microarray binders of probe aLefty2, primary screen, biochemical, biotinylated probe, 635/667 nm fluorescence (AID 1094).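 Note: score merges spot fluorescence near 667 nm with spot signal-to-noise ratio.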 The settings on record: higher = more signal.
Test [18] relates to Noggin (protein binding on small-molecule microarray). The experiment in a line: Noggin binders on small-molecule microarray, primary screen, biochemical, 635/667 nm fluorescence (AID 1095).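 Note: score merges 667 nm feature fluorescence with signal to noise over triplicate slides.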 Particulars: 635 nm fluorescence, higher = more signal.
Test [19] addresses Neurogenic locus notch homolog protein 3 (Homo sapiens) (UniProt Q9UM47). In words: NOTCH3 binders on small-molecule microarray, primary screen, biochemical, 635/667 nm fluorescence (AID 1096). Particulars: NOTCH3 binding, 635 nm fluorescence, higher = more signal.
Test [20] in a line: small-molecule microarray binders of probe aEGFR, primary screen, biochemical, biotinylated probe, 635/667 nm fluorescence (AID 1097).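 Note: probe is a biotinylated anti-EGFR antibody binding compounds printed on slides; score combines fluorescence near 667 nm and signal to noise of each spot.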 Particulars: higher = more signal.

The source made the active and inactive calls.

Turning to `O=C1O[C@@H](c2ccccc2)[C@@H](c2ccccc2)N2[C@@H](c3ccc(OCCO)cc3)[C@]3(C(=O)Nc4ccc(C#CCCO)cc43)[C@@H](C(=O)O)[C@H]12`, the composite z-score came to 1.47 in test [1]; 0.431 in [2]; 0.213 in [3]; 0.749 in test [4]; 0.882 in [5]; 1.46 in test [6]. Besides, the composite z-score in test [7] turned out to be 1.24; in [9], 1.9; in test [10], 0.102; in [11], 1.53; in [15] it was 2.68; in test [17] it was 1.03. Moreover, the composite z-score was determined as 1.31 in [18], 1.04 in [19] and 0.853 in [20]. Further, the z-score in test [8] was -1.75 (inactive); in [12], 0.659 (inactive); in test [13] it was 0.799 (inactive); in test [14], -0.261 (inactive); in [16] it was 0.543 (inactive).
As to `COc1cc(OC)c(C(O)C2C=CC3C(=O)N(c4ccccc4)C(=O)C3N2Nc2ccc(C(C)C)cc2)cc1Br` (stereo not given), the composite z-score is 0.108 in [1]; -0.0919 in [2]; 0.0559 in test [3]; 0.774 in [4]; 1.44 in test [5]; 1.4 in test [6]. Besides, the composite z-score in [7] is 1.28; in [9], 1.2; in [10] it was -0.0994; in [11], 1.48; in test [15], 3.55; in test [17] it was 0.136. The composite z-score was -0.276 in test [18], 1.05 in test [19] and 0.582 in [20]. Further, the z-score was -2.19 (inactive) in test [8]; -0.0401 (inactive) in test [12]; 1.09 (inactive) in test [13]; -0.323 (inactive) in test [14]; 0.315 (inactive) in test [16].
As for `COc1ccc([Si](C)(C)[C@H]2[C@H](CC(=O)N3Cc4ccccc4C[C@H]3CO)O[C@@]3(C(=O)N(C)c4c(Br)cc(C)cc43)[C@@H]2C)cc1`, the composite z-score is -0.0669 in test [1]; 0.403 in [2]; -0.119 in [3]; 0.333 in [4]; 0.363 in test [5]; 1.05 in test [6]. The composite z-score was 1.11 in [7]; 0.334 in test [9]; -0.132 in test [10]; 1.54 in test [11]; 0.986 in test [15]; -0.0631 in test [17]. The composite z-score in test [18] was 1.42; in test [19], 1.09; in test [20], -0.0828. Besides, the z-score is -4.4 (inactive) in test [8]; 0.344 (inactive) in test [12]; 0.788 (inactive) in [13]; 5.53 (inactive) in test [14]; -0.498 (inactive) in test [16].
For `CC[C@@H]1C=C(C(=O)O)[C@H](c2ccc(OC)cc2)N1S(=O)(=O)c1ccc(C)cc1`, the composite z-score in test [1] is 0.0675; in test [2], -0.194; in test [3], -0.128; in test [4], -0.0542; in test [5] it was 0.0174; in [6], 0.993. Further, the composite z-score was 1.28 in test [7]; 0.233 in test [9]; -0.0994 in test [10]; -0.222 in test [11]; 2.15 in [15]; -0.0491 in [17]. In addition, the composite z-score in test [18] was -0.199; in test [19], 0.624; in test [20], -0.0828. Moreover, the z-score in test [8] is 0.267 (inactive); in test [12], -0.639 (inactive); in test [13] it was 0.211 (inactive); in [14], -0.113 (inactive); in [16], -1.04 (inactive).
`CCCCCCc1nc(Cc2cc(OC)c(OC)c(OC)c2)cc2c1[Si](C(C)C)(C(C)C)O[C@H]2c1ccccc1`: the composite z-score in test [1] is -0.557; in test [2], 0.251; in test [3] it was -0.0599; in test [4], 0.0804; in test [5], 0.191; in [6], -0.0387. Moreover, the composite z-score is -0.712 in test [7]; 0.0506 in test [9]; 0.0677 in [10]; 0.811 in test [11]; -0.0751 in test [15]; -0.176 in test [17]. The figures for the composite z-score in test [18], in test [19] and in test [20] were 0.619, 0.819 and -0.0975, respectively. Further, the z-score is -0.361 (inactive) in test [8]; 0.153 (inactive) in test [12]; 0.87 (inactive) in [13]; 0.0217 (inactive) in [14]; -1.41 (inactive) in test [16].
